Measurements published in PubChem BioAssay (NCATS).
“And” between values parts separate entries of the source, which are not always exact repeats. Equal entries are not always repeated. Results filed as inconclusive are left out. The source made the active and inactive calls. Unless noted, calls follow the shape of the dose curve; as a rule, active = well fitted curve in the direction sought with a large enough effect; inconclusive = small, poorly fitted or top-dose-only effect, or another doubt; inactive = no such curve, though single readings can be large; an effect the other way counts as inactive or inconclusive.

Tests used:
[1] = target: Retinoic acid receptor RXR-alpha (Homo sapiens) (UniProt P19793); assay: qHTS assay for small molecule antagonists of retinoid X receptor alpha signaling (AID 588546; active = well fitted inhibition curve with a large enough effect in the signal ratio, with a control signal flat, not every such curve was filed as active; the % refers to the signal ratio;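 also: cells stimulated with 9-cis-retinoic acid as agonist; % is scaled to controls: 0 for no effect and ±100 for the full control effect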); settings: HEK293T RXRa-UAS-bla, beta-lactamase ratio, antagonist mode
Outline: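 Beta-lactamase reporter inhibition, read as CCF4 fluorescence ratio (ex 405, em 460/530 nm) after 2 h at RT. HEK293T UAS-bla cells, 2500/well, were stimulated with 9-cis-RA at 500 or 100 nM final alongside test compound for 18 h at 37 C.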

[2] = target: Thyroid hormone receptor beta (Homo sapiens) (UniProt P10828); assay: qHTS assay for small molecule antagonists of thyroid hormone receptor beta signaling (AID 588547; active = well fitted inhibition curve with a large enough effect in the signal ratio, with a control signal flat, not every such curve was filed as active; the % refers to the signal ratio;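 also: cells stimulated with 0.4 nM T3 agonist during compound exposure; series mostly up to about 77 µM; % is scaled to controls: 0 for no effect and ±100 for the full control effect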); settings: TR-UAS-bla HEK293, beta-lactamase ratio, antagonist mode, 18 h
Outline: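 TR-UAS-bla GripTite HEK293 cells in 2% charcoal/dextran FBS medium were preincubated 4 h at 37 C, given compound (0.59 nM to 92 uM) plus 0.4 nM T3 (final) for 18 h, then CCF4 for 2 h at RT; Hill fit gave IC50.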

[3] = target: Voltage-gated inwardly rectifying potassium channel KCNH2 (Homo sapiens) (UniProt Q12809); assay: qHTS Assay for Small Molecule Inhibitors of the Human hERG Channel Activity (AID 588834);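 also: top concentration of the series differs between compounds; % is scaled to controls: 0 for no effect and ±100 for the full control effect; lower thallium flux fluorescence means stronger hERG block; nearly all actives have a fitted effect of over 50% in size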
Outline: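 Kinetic FDSS fluorescence; U2OS + hERG BacMam (~100 virus particles/cell); FluxOR Tl+ flux; ~10 min cpd; AC50 (Hill).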

[4] = qHTS assay for small molecule agonists of the antioxidant response element (ARE) signaling pathway (AID 651741; active = well fitted activation curve with a large enough effect in the signal ratio; the % refers to the signal ratio; also: potency is read from the fitted curve at half-maximal effect)
Outline: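 Compounds in DMSO are pinned onto HepG2 ARE-bla cells (2,000/well) that were preincubated 5 h; plates stay 16 h at 37 C, then beta-lactamase activity is detected with LiveBLAzer B/G substrate by fluorescence.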

[5] = qHTS assay for small molecule activators of the p53 signaling pathway (AID 651743; active = well fitted activation curve with a large enough effect in the signal ratio, not every such curve was filed as active; the % refers to the signal ratio; also: potency is read from the fitted curve at half-maximal effect); settings: HCT-116 p53RE-bla, beta-lactamase FRET ratio, 16 h; activation: stronger effect = higher value
Outline: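 Cell-based beta-lactamase reporter (p53 response elements, HCT-116 background). After a 5-hour preincubation, cells received compound for 16 hours at 37 C; substrate development ran 2 hours at room temperature.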

[6] = qHTS assay for small molecule activators of the nuclear factor-kappa B (NF-kB) signaling pathway (AID 651749; active = well fitted activation curve with a large enough effect in the signal ratio; the % refers to the signal ratio; also: series mostly up to about 77 µM; % of control where 0% means no effect); settings: NF-kB-bla ME-180 cells, beta-lactamase FRET ratio, 16 h; activation: stronger effect = higher value
Outline: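 Screening used 2,000 ME-180 reporter cells per well exposed to pinned compound (23 nL) or DMSO; after 16 hr at 37C, beta-lactamase expression under NF-kB control was assessed through FRET.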

[7] = qHTS assay for small molecule disruptors of the mitochondrial membrane potential - 1 hr assay (AID 651754; calls by dose curve; also: potency is read from the fitted curve at half-maximal effect; nearly all actives have a fitted effect of over 35% in size)
Outline: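 HepG2 cells, attached overnight, were exposed to compound for 1 hr at 37C, then stained 30 min with a potentiometric dye. Ratio of red aggregate (590nm) to green monomer (535nm) fluorescence reports membrane potential; collapse shifts signal toward green.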

[8] = qHTS assay for small molecule disruptors of the mitochondrial membrane potential - 5 hr assay (AID 651755; calls by dose curve; also: potency is read from the fitted curve at half-maximal effect; nearly all actives have a fitted effect of over 40% in size)
Outline: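 HepG2 cells, attached overnight at 37C, were exposed to compound or DMSO for 5 hr at 37C, 5% CO2. Mito-MPS dye was then added for 30 min, and fluorescence read at 490/535 nm (monomers) and 540/590 nm (aggregates).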

[9] = target: Tumor necrosis factor (Homo sapiens) (UniProt P01375); assay: qHTS assay to identify small molecules that stimulate Tumor Necrosis Factor-alpha (TNF-alpha) secretion (AID 651757; active = well fitted curve in the direction sought with a large enough effect in the signal ratio; the % refers to the signal ratio; also: 0% is about no effect)
Outline: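 THP-1 cells (3000/well) exposed to compounds 17 hrs at 37 C. Secreted TNF-alpha detected by HTRF with cryptate- and XL665-labeled anti-TNF-alpha antibodies after 3 hr at room temperature.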

[10] = qHTS assay for environmental chemicals that activate the Aryl hydrocarbon Receptor (AhR) signaling pathway (AID 651777); settings: 1A2-DRE human hepatoma cells, luciferase, 24 h; activation: stronger effect = higher value; also: potency is read from the fitted curve at half-maximal effect; nearly all actives have a fitted effect of over 15% in size
Outline: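 Measured luciferase activity, read 30 min after One-Glo addition at room temperature, from human hepatoma cells bearing a dioxin response element–CYP1A2 promoter reporter and exposed to compound for 24 hr at 37 C.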

[11] = target: Peroxisome proliferator-activated receptor alpha (Homo sapiens) (UniProt Q07869); assay: qHTS assay for small molecule agonists of the peroxisome proliferator-activated receptor alpha (PPARalpha) signaling pathway (AID 651778); settings: PathHunter PPARalpha complementation, chemiluminescence, 6 h; stronger effect = higher value; also: % of control where 0% means no effect
Outline: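 Cells plated at 2,000/well and held overnight at 37 C, 5% CO2, then compound added by pin tool for 6 hr; after PathHunter detection reagent and 60 min at room temperature, chemiluminescence from enzyme complementation was read.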

[12] = target: Nuclear receptor ROR-gamma (Homo sapiens) (UniProt P51449); assay: qHTS assay for small molecule antagonists of the retinoid-related orphan receptor gamma (ROR-gamma) signaling pathway (AID 651802); also: potency is read from the fitted curve at half-maximal effect; nearly all actives have a fitted effect of over 60% in size
Outline: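 CHO cells with TET-inducible ROR-gamma and RORE-luciferase reporter, dosed then doxycycline-induced. After 16 h at 37C, One-Glo luminescence read; decreased signal indicates antagonism.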

[13] = qHTS assay for small molecule agonists of the antioxidant response element (ARE) signaling pathway measured by Nrf2-dependant transcriptional activity (AID 720636; active = well fitted curve in the direction sought with a large enough effect in the repeat runs; an effect the other way counts as inactive or inconclusive;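 also: HepG2 cells with an ARE-driven luciferase reporter; % of control where 0% means no effect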)
Outline: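 In HepG2 cells engineered with an Nrf2-responsive luciferase gene, ARE induction was quantified as luminescence after 16 hr compound treatment at 37 C.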

[14] = qHTS assay for small molecule agonists of the antioxidant response element (ARE) signaling pathway measured by Nrf2-dependant transcriptional activity - cell viability counter screen (AID 720653; active = well fitted curve in the direction sought with a large enough effect in the repeat runs; an effect the other way counts as inactive or inconclusive; also: % is scaled to controls: 0 for no effect and ±100 for the full control effect); settings: ARE-bla HepG2 viability, CellTiter-Glo ATP luminescence, 16 h; max response: stronger effect = lower value
Outline: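 ARE-bla HepG2 cells (2,000/well) rested 5 hrs at 37C/5% CO2, then exposed to compounds in DMSO for 16 hrs. Viability was read in the same wells as intracellular ATP by luminescence, 30 min at room temperature after reagent addition.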

[15] = qHTS assay for cell viability of HEK293 cells (AID 743288); settings: ATP luminescence (CellTiter-Glo), 18 h; max response: stronger effect = lower value; also: % is scaled to controls: 0 for no effect and ±100 for the full control effect; nearly all actives have a fitted effect of over 50% in size
Outline: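 Total intracellular ATP, measured with a luciferase-coupled reagent, indicates the number of viable HEK293 cells. Exposure to test chemicals lasts 18 h at 37 C in 1,536-well format at 2,000 cells/well.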

[16] = qHTS assay for cell viability of the p53RE-bla HCT-116 cell line (AID 743292); also: % is scaled to controls: 0 for no effect and ±100 for the full control effect; nearly all actives have a fitted effect of over 55% in size
Outline: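 Intracellular ATP of p53RE-bla HCT-116 cells measured by luciferase luminescence following 16 h compound incubation at 37 C; DMSO-only wells served as vehicle controls.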

Furin (Homo sapiens) = Furin (Homo sapiens) (UniProt P09958); assay: Furin counterscreen qHTS for Zika virus inhibitors (AID 1347149);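 also: purified recombinant full-length human furin enzyme at 5 nM; fluorescence gain from furin cutting a BOC-RVRR-AMC peptide substrate over 15 min; top concentration of the series differs between compounds; plate controls were no-inhibitor control for no effect and no-enzyme control for full effect; nearly all actives have a fitted effect of over 70% in size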
Outline: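 Fluorogenic cleavage of BOC-RVRR-AMC (2 microM final, Km ~15 µM) was monitored (ex 340, em 450 nm) at 37C after 15 min RT preincubation of 5 nM furin with compounds in HEPES pH 7.0 buffer with CaCl2 and Triton X-100. Percent inhibition was fitted to a 4-parameter Hill curve.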

[17] = Confirmatory screen GU Rhodamine qHTS for Zika virus inhibitors qHTS (AID 1347157); also: potency is read from the fitted curve at half-maximal effect; nearly all actives have a fitted effect of over 70% in size
Outline: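 Enzyme 25 nM in Tris-HCl pH 8.0 + 0.01% Tween 20; compounds up to 114 microM, 15 min RT dark; + Rhod110 substrate 1.5 microM; read t0 and 15 min; delta fluorescence → % inhibition → 4-parameter Hill fit.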

[18] = ZIKV-mCherry secondary qHTS for Zika virus inhibitors (AID 1347158); settings: Vero cells, ZIKV-mCherry infection imaging, 48-72 h; also: potency is read from the fitted curve at half-maximal effect
Outline: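 Vero cells (5,000/well) were given compound, then infected with ZIKV-mCherry at MOI 1 for 48–72 h at 37 °C. After PFA fixation and Hoechst staining, imaging gave percent mCherry-positive cells. The positivity threshold was RFU above 450, 3 SD over negative controls.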

[19] = Confirmatory screen NINDS Rhodamine qHTS for Zika virus inhibitors (AID 1347161); also: potency is read from the fitted curve at half-maximal effect; nearly all actives have a fitted effect of over 60% in size
Outline: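 In 10 mM Tris-HCl pH 8.0 containing 0.01% Tween 20, linked NS2B-NS3 protease (25 nM final) is exposed to test compounds for 15 min. Cleavage of 1.5 microM Rhodamine110 substrate is tracked by fluorescence over 15 min.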

[20] = test system: Zika virus NS2B-NS3 protease (linked); assay: 384 well plate NINDS AMC confirmatory qHTS for Zika virus inhibitors (AID 1347163); settings: Recombinant NS2B-NS3 protease, Ac-VKTGKR-AMC fluorescence; also: potency is read from the fitted curve at half-maximal effect; nearly all actives have a fitted effect of over 50% in size
Outline: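 Linked NS2B-NS3 protease (final 5 nM, 30 nM or 60 nM) was preincubated with compounds (final up to 1 mM) for ~15 minutes. Ac-VKTGKR-AMC substrate (final 30 microM) then reacted for 25 minutes at room temperature in the dark. Fluorescence (ex 355/em 460 nm) was normalized to no-enzyme and no-inhibitor controls.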

[21] = test system: Zika virus NS2B-NS3 protease (linked construct); assay: 384 well plate NINDS Rhodamine confirmatory qHTS for Zika virus inhibitors (AID 1347164);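 also: fluorescence from protease cleavage of Ac-LKRR-rhodamine 110 substrate; potency is read from the fitted curve at half-maximal effect; nearly all actives have a fitted effect of over 65% in size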
Outline: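 Fluorescence at 485/538 nm was measured 25 minutes after adding 10 microM Ac-LKRR-Rd substrate, in the dark at room temperature. The protease (5, 30 or 60 nM final) had been preincubated ~15 minutes with compound; aprotinin as control.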

[22] = target: Nuclear receptor subfamily 1 group I member 2 (Rattus norvegicus) (UniProt Q9R1A7); assay: qHTS assay for small molecule activators of the rat pregnane X receptor (rPXR) signaling pathway (AID 651751; call rule not given here; also: 0% is about no effect); settings: rPXR reporter cells, luciferase (One-Glo), 24 h
Nuclear receptor subfamily 1 group I member 2 (Rattus norvegicus), sequence (Q9R1A7 whole entry, looked up): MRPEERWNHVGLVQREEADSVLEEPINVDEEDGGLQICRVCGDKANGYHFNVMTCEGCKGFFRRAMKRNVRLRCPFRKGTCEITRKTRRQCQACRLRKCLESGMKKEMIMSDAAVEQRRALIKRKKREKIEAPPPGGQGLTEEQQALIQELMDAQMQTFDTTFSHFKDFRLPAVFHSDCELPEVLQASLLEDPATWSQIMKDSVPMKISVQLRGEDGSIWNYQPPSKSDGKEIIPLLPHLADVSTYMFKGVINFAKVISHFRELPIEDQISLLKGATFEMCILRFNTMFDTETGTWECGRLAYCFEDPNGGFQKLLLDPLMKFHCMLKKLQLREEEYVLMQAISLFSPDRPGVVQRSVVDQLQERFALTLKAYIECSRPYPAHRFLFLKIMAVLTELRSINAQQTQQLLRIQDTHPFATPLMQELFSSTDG

Retinoic acid receptor RXR-alpha (Homo sapiens), sequence (P19793 whole entry, looked up): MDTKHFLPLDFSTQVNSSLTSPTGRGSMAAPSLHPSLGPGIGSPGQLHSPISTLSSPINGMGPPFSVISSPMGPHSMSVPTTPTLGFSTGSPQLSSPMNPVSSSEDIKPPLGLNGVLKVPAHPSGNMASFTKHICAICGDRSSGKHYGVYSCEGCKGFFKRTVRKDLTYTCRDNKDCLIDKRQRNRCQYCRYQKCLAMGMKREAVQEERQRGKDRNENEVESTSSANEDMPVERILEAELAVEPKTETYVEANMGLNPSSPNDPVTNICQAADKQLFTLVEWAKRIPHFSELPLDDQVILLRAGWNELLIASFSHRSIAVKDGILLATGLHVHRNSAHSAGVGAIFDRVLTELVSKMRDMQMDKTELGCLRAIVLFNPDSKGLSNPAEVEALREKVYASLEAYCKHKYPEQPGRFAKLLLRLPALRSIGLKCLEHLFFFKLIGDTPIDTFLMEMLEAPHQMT
Peroxisome proliferator-activated receptor alpha (Homo sapiens), sequence (Q07869 whole entry, looked up): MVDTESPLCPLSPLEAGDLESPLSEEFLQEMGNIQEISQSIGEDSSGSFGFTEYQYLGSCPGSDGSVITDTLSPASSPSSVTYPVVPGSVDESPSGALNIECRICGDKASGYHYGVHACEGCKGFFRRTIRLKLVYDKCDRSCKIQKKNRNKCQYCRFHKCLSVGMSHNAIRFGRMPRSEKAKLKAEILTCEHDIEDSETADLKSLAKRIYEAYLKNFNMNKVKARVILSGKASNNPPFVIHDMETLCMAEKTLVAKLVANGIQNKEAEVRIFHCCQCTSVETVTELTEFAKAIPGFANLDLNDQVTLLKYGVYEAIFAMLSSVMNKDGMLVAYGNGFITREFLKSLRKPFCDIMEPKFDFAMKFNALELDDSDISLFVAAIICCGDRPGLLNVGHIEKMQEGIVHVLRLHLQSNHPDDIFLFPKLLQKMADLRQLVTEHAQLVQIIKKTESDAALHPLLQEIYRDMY
Nuclear receptor ROR-gamma (Homo sapiens), sequence (P51449 whole entry, looked up): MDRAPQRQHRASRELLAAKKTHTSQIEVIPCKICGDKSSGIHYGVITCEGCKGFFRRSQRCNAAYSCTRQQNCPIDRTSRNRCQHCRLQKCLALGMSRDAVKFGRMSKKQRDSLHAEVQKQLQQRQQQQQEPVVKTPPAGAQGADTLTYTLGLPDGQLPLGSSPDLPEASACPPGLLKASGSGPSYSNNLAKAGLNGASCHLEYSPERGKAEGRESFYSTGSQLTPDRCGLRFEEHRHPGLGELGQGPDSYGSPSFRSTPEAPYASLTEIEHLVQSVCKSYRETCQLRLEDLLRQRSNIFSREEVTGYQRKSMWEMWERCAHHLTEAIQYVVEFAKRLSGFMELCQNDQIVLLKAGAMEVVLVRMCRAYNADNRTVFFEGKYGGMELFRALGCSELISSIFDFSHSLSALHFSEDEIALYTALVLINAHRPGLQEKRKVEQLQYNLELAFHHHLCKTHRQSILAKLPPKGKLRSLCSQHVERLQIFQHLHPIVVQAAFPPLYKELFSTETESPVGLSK
Tumor necrosis factor (Homo sapiens), sequence (P01375 whole entry, looked up): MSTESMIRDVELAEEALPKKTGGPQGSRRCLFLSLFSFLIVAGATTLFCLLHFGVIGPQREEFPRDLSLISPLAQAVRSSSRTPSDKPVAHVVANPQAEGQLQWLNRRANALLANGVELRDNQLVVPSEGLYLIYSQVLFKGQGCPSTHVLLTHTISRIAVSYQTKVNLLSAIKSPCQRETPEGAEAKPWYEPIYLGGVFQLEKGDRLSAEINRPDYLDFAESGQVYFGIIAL
Furin (Homo sapiens), sequence (P09958 whole entry, looked up): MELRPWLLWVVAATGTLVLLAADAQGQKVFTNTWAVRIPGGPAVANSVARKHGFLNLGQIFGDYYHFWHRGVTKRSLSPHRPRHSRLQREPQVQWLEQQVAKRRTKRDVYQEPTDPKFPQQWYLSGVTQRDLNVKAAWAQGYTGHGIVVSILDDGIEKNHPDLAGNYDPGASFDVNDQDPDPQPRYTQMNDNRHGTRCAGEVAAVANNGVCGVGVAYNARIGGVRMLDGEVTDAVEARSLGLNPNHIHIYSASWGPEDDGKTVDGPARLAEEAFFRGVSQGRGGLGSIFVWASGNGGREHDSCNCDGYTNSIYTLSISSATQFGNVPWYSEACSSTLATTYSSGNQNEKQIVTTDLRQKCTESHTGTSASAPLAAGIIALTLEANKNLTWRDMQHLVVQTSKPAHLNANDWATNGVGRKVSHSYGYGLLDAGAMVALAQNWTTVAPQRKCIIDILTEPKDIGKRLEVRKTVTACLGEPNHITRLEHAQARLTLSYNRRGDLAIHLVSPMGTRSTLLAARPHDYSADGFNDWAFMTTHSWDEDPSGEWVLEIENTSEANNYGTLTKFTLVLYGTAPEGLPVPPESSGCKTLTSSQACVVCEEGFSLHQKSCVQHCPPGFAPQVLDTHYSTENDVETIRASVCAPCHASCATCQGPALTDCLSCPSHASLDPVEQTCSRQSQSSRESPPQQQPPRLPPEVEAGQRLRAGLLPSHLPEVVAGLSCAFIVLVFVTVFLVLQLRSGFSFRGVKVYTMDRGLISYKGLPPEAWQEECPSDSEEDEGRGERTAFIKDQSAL
Voltage-gated inwardly rectifying potassium channel KCNH2 (Homo sapiens), sequence (Q12809 whole entry, looked up): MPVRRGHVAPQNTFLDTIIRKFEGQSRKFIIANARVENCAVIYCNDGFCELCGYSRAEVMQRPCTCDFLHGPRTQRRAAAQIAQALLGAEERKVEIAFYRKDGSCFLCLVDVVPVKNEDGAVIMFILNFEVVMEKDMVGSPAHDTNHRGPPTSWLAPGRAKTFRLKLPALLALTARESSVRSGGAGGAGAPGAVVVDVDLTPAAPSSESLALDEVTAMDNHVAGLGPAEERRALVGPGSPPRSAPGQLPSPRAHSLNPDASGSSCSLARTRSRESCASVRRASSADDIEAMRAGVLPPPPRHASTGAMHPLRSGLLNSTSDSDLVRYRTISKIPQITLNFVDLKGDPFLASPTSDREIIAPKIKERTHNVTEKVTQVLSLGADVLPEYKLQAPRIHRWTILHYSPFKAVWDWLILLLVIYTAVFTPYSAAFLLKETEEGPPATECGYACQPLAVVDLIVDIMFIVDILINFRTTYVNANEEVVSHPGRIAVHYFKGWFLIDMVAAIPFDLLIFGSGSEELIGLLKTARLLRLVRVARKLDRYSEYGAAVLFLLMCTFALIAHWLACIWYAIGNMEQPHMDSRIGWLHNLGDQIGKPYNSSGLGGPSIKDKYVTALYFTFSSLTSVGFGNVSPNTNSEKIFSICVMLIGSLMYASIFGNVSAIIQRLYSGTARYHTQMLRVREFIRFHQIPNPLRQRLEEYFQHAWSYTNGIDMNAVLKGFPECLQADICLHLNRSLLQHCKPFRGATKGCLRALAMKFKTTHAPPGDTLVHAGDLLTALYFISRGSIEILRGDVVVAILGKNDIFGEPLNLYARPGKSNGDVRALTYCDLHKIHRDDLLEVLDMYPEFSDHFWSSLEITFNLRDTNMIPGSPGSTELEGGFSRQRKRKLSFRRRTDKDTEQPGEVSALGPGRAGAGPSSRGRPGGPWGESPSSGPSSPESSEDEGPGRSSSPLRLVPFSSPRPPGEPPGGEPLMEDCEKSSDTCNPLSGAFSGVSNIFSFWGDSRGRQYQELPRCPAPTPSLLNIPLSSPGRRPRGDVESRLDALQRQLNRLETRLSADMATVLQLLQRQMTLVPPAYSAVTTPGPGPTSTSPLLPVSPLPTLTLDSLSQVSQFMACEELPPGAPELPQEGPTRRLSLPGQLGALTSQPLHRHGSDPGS
Thyroid hormone receptor beta (Homo sapiens), sequence (P10828 whole entry, looked up): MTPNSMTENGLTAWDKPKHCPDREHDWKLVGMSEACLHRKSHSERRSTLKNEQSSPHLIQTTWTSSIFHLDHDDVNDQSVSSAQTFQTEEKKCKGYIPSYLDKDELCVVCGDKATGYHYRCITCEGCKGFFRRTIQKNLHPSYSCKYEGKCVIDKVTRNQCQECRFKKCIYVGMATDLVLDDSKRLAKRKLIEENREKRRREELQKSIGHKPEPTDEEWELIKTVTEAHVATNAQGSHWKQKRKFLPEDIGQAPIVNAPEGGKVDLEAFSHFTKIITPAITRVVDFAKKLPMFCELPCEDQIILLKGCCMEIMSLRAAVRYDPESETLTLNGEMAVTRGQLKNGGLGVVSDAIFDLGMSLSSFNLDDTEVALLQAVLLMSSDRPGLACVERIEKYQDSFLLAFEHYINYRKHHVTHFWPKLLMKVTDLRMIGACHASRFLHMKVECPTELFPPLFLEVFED

Oc1c(Cl)c(Cl)c(Cl)c(Cl)c1Cl
inactive: max response [1] 12.8% and -17.7% | activity change % (negative = inhibition) [2] -4.36% | Potency [3] | activation [6] -1.59% | outcome [9] | max response [11] 18.2% and 10.1% | Potency [13] | max response [14] -14.8% and -25.3% | max response [15] -15.6% and -10.7% | outcome [16] | Potency (Furin (Homo sapiens)) | max response [22] -11.9% and -10.8%
active: Potency [4] 26.6 µM and 24.3 µM | Potency [5] 22.4 µM and 39.8 µM | Potency [7] 42.2 µM | Potency [8] 42.2 µM | Potency [10] 44.7 µM and 39.8 µM | Potency [12] 16.8 µM | Potency [17] 7.08 µM | Potency [18] 11.2 µM | Potency [19] 4.47 µM | Potency [20] 355 µM | Potency [21] 70.8 µM
